L3MBTL1 block = inhibitors of human L3MBTL1 | actives 0.66% (n = 230,000) | Potency, µM (titrated, usually from 57.1 µM), without a hit: at the top dose activity, negative = inhibition, actives largely listed as inhibitors | AlphaScreen L3MBTL1–H3K9me1 peptide binding | Q9Y468; note: potency is the fitted concentration of half-maximal effect; % is set by controls: 0 for no effect and ±100 for the full control effect; nearly all actives have a fitted effect of over 60% in size
Target sequence (Q9Y468 whole entry, looked up): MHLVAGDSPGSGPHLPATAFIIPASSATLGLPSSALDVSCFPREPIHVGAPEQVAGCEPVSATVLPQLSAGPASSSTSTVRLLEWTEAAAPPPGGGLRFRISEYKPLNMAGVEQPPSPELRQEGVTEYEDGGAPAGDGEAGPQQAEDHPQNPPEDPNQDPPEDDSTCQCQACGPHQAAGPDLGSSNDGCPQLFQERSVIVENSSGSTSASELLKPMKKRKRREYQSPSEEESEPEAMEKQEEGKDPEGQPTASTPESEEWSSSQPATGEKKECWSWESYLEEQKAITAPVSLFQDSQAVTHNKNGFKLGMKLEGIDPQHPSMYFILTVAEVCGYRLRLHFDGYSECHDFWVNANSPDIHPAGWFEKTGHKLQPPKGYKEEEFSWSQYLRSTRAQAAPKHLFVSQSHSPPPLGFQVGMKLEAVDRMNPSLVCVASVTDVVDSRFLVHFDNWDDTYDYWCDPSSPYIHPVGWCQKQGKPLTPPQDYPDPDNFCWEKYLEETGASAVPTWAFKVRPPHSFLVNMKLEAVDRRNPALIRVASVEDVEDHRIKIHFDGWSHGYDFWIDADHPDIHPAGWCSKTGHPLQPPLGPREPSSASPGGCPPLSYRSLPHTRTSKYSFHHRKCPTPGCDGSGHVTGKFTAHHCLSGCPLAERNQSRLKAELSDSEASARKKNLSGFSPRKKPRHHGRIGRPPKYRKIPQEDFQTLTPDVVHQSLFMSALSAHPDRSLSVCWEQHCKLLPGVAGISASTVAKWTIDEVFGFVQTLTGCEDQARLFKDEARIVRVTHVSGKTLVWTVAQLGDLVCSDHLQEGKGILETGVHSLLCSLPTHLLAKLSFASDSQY
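AlphaScreen proximity signal between nickel-chelate acceptor and streptavidin donor beads (final 10 ug/mL) reports binding of 50 nM L3MBTL1 to 75 nM biotin-H3 K9me1 peptide; complex incubated with compounds 30 min at room temperature; cefsulodin titration as control.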
PI5P4Ka inh = inhibitors of human PI5P4K alpha; PI5P4Kalpha enzyme, ADP-Glo luminescence, 60 min; hits give low values; max response, %; actives 1.2% (n = 330,000); active = max response of -50% or lower; inconclusive = between -30% and -50%; inactive = -30% or higher; note: value at the top dose of about 77 µM; % is set by controls: 0 for no effect and ±100 for the full control effect
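ADP-Glo luminescence end-point read after a 60 min room-temperature kinase reaction of PI5P4Kalpha plus substrate, initiated with ATP at 5 microM final. Buffer: 0.038 M HEPES pH 7.4, EGTA, 0.1% CHAPS, 5% DMSO.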
BAZ2B block = inhibitors of human BAZ2B bromodomain. actives 4.4% (n = 360,000). Q9UIF8. AlphaScreen BAZ2B-H3K14Ac peptide displacement. Potency, µM (top dose mostly 114 µM), for the others: at the top dose activity change, negative = inhibition, actives largely listed as inhibitors; note: potency is the fitted concentration of half-maximal effect; % is set by controls: 0 for no effect and ±100 for the full control effect; nearly all actives have a fitted effect of over 60% in size
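AlphaScreen displacement: compounds (up to 110uM) incubated 30 min at room temperature with a preformed 50 nM BAZ2B/50 nM biotinylated H3K14Ac peptide complex in PBS pH 7.4 with Tween-20. Donor and acceptor beads at 10 ug/mL final added, 20 min light-protected before reading.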
G9a block = blocks human histone lysine methyltransferase G9a | Q96KQ7 | G9a H3K9 monomethylation, AlphaScreen, 2 h | Potency, µM (highest dose often 102 µM), for the others: at the top dose activity, negative = inhibition, most hits filed as inhibitors | actives 8.8% (n = 350,000) | AID 504332; note: potency is the fitted concentration of half-maximal effect; % is set by controls: 0 for no effect and ±100 for the full control effect; nearly all actives have a fitted effect of over 75% in size
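AlphaScreen read-out: biotin-H3K9 peptide (500 nM) methylation by 20 nM enzyme with 20 uM SAM, 2 h at room temperature after 15 min compound preincubation; anti-monomethyl H3K9 antibody plus donor/acceptor beads, 10 min dark.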
JMJD2A Tudor inh = JMJD2A Tudor domain (human) inhibition | actives 4.4% (n = 390,000) | AID 504339 | Potency, µM (top dose mostly 114 µM), without a hit: at the highest dose activity change, negative = inhibition, actives largely listed as inhibitors | AlphaScreen JMJD2A-Tudor / H3K4me3 peptide binding; note: potency is the fitted concentration of half-maximal effect; % is set by controls: 0 for no effect and ±100 for the full control effect; nearly all actives have a fitted effect of over 50% in size
HP1b chromo inh = blocks HP1-beta chromodomain binding to methylated histone tails | AlphaScreen HP1-beta / biotin-H3K9me3 peptide binding | P83916 | actives 0.56% (n = 390,000) | Potency, µM (highest dose often 114 µM), for the others: at the highest dose activity change, negative = inhibition, actives largely listed as inhibitors; note: potency is the fitted concentration of half-maximal effect; nearly all actives have a fitted effect of over 70% in size
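Compound inhibition of the preformed complex between 50 nM HP1-beta and 50 nM biotinylated H3K9me3 peptide was read by AlphaScreen. Buffer was PBS pH 7.4 with 0.01% Tween-20. Incubations ran 30 min at room temperature, with 10 ug/mL donor/acceptor beads.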
Active calls of the source: *; ? = inconclusive; · = no result given; ! = a repeat was not active; [ ] = remark or other dose. The list is not random: actives were taken first. Their share in the collection is about 11%. Unless noted, calls come from the whole dose curve; as a rule, active = well fitted inhibition curve with a large enough effect; inconclusive = small, poorly fitted or top-dose-only effect; inactive = no such curve, though single readings can be large or run the other way.

SMILES | L3MBTL1 block | PI5P4Ka inh | BAZ2B block | G9a block | JMJD2A Tudor inh | HP1b chromo inh
CC(CO)NC(=O)C1C=C2c3cccc4[nH]cc(c34)CC2N(C)C1 (stereo unspecified) | · | · | · | 16µM* | · | ·
CN1C(=O)C(=Cc2ccc(N3CCCCCC3)o2)C(=O)N(C)C1=S | -8% | -23 | ? | 45µM* | ? | -50%
CNS(=O)(=O)c1ccc(-c2ccc(C=C3C(=O)NC(=O)NC3=O)o2)cc1 | 2% | -20 | ? | 8.9µM* | -25% | 72%
CCOC(=O)C1CCCN(Cc2ccc(-c3ccccc3)cc2)C1 (stereo unspecified) | 32% | 1 | ? | · | 28µM* | -27%
Ic1ccccc1CNC1C2CCN(CC2)C1C(c1ccccc1)c1ccccc1 (stereo unspecified) | · | · | · | 2µM* | · | ·
CCN(CC)c1ccc(/C=C2\C(=O)NC(=O)N(Cc3ccco3)C2=O)cc1 | -27% | -57* | 50µM* | ? | ? | -12%
CCCC1=Nc2cc(C(=O)NC3CCC(C)CC3)ccc2Sc2ccccc21 (stereo unspecified) | · | · | -10% | -7%[59 µM] | -17% | 19%
O=C1/C(=C/c2ccc([N+](=O)[O-])cc2)N2CCC1CC2 | -9% | -5 | ? | 11µM* | -31% | -11%
COc1ccccc1-c1n[nH]c(=S)n1Cc1ccco1 | -3% | · | ? | 3.5µM* | · | ·
CCCN1CCC[C@@H]2Cc3[nH]ncc3C[C@H]21 | · | -1 | · | 25µM*! | -23% | 8%
C[n+]1cccc(C(=O)N/N=C/c2ccc3c(c2)OCO3)c1 | · | 2 | 50µM* | ? | -4% | 3%
Cc1ccc(N2C(=O)NC(=O)/C(=C/c3cnn(-c4ccc(C)cc4)c3)C2=O)cc1 | 0% | -16 | 2% | 3.5µM* | -8% | 46%
CCCCn1c(C)c(C(=O)OCC)c2c(CN3CCCC3)c(O)ccc21 | · | 2 | -35% | 40µM* | -31% | 6%
COc1ccc(-n2c(/C=C\c3ccccc3F)nc3ccccc3c2=O)c(OC)c1 | · | · | -14% | 11%[59 µM] | -28% | -11%
Clc1ccc(Sc2oc(/C=N/n3cnnc3)cc2Br)cc1 | -8% | -7 | 10% | -2% | 89µM* | 9%
O=C(OCC(=O)c1ccc([N+](=O)[O-])cc1)/C(=C/c1ccc(Cl)cc1)NC(=O)c1ccccc1 | -9% | -3 | -11% | 7.9µM* | -13% | 44%
CCCOc1ccc(C2SCC(=O)Nc3c2c(C)nn3-c2cccc(C)c2)cc1OC (stereo unspecified) | · | · | -29% | -34%[59 µM] | -33% | 12%
Cc1ccc(-n2c(/C=C/c3cccc4ccccc34)nc3ccccc3c2=O)cc1 | · | · | 12% | 20%[59 µM] | 6% | 23%
COc1ccccc1N1CCN(C2CCN(C(=O)c3cccs3)CC2)CC1 | -14% | -9 | -34% | 28µM* | 7.1µM* | -53%
C[C@@H]1OC(=O)[C@H]2C[C@H]3CCCC[C@@H]3[C@@H](/C=C/[C@H]3CCC[C@H](C)N3C)[C@@H]12 | · | · | · | 25%[59 µM] | · | ·
O=C1NC(=O)N(Cc2cccs2)C(=O)/C1=C/c1ccc(N2CCOCC2)cc1 | · | -52* | ? | ? | -34% | 24%
COc1cc2c(cc1OC)-c1c(OC)c(OC)c(OC)c3ccnc(c13)C2=O | -6% | 0 | 28µM* | ? | ? | -1%
CSc1nn(-c2ccc(C(=O)OCC(=O)NC(=O)NC(C)C)cc2)c(=S)s1 | 0% | 2 | ? | -19%[59 µM] | ? | -10%
CCCC(C)C1(CC)C(=O)NC(=S)NC1=O (stereo unspecified) | · | · | · | 26%[59 µM] | · | ·
COc1ccc(CCNCc2ccc(Br)cc2)cc1OC | · | 0 | 50µM* | -17% | 20µM* | ?
SMILES | L3MBTL1 block | PI5P4Ka inh | BAZ2B block | G9a block | JMJD2A Tudor inh | HP1b chromo inh
COc1ccc(-c2nc(CSCC(=O)N3CCN(c4ccc(F)cc4)CC3)c(C)o2)cc1 | · | · | -25% | -49%[59 µM] | 50µM* | -24%
COc1cc(C2c3cc4c(c(O)c3CC3COC(=O)C32)OCO4)cc(OC)c1O (stereo unspecified) | · | · | · | · | -16% | 19%
CSc1ccc(Cl)c(C(=O)OCC(=O)N2CCN(C(=O)c3ccco3)CC2)c1 | -22% | -25 | -7% | ? | -21% | 35%
CCN1C[C@@]2(COC)CC[C@H](O)[C@@]34[C@@H]2C[C@@H]([C@@H]13)[C@]1(O)C[C@@H](OC)C2C[C@H]4[C@H]1[C@H]2OC(C)=O | · | · | · | 26%[21.5 µM] | · | ·
CCCCCCCCN=Cc1c(O)[nH]c(=O)[nH]c1=O | · | -1 | 2% | · | -7% | 27%
COc1ccc(OCCOc2cccc(C=C3C(=O)NC(=O)NC3=O)c2)cc1 | ? | · | -36% | ? | · | ·
COc1cccc(CN2CCN(c3ccc(F)cc3)CC2)c1OC | · | 1 | · | · | · | ·
CCn1c(N)c(C(=O)NC)sc1=S | · | -59* | ? | ? | 56µM* | -68%
CCCCC(=O)N/N=C/c1c(O)n(C2CC2)c(=S)[nH]c1=O | 5% | 4 | ? | 6%[59 µM] | -8% | 38%
O=c1[nH]c(O)c(/C=C2\C=NN=C2c2ccccc2)c(=O)[nH]1 | · | · | 8% | 50µM* | -14% | 20%
COc1ccc(N2C(=O)NC(=O)/C(=C/c3ccc4c(c3)Cc3ccccc3-4)C2=O)cc1 | · | · | 35µM* | 3.5µM* | · | ·
O=c1[nH]c(=S)[nH]c(O)c1N=Nc1cc(S(=O)(=O)Nc2ccc(Cl)cc2)ccc1Cl | 4% | -59* | 35µM* | ? | 35µM* | 40µM*
CCC(C)C1NC(=O)C(C(C)=O)=C1O (stereo unspecified) | · | -9 | 50µM* | 14%[12.7 µM] | -23% | 44%
CCCc1ccc(OCC(=O)Nc2ccc(Cl)cc2C(=O)c2ccccc2)cc1 | · | · | -1% | ? | 12% | 27%
Clc1ccc(C(Cn2ccnc2)OCc2csc3c(Cl)cccc23)c(Cl)c1 (stereo unspecified) | ? | -5 | 10µM* | 13µM* | 28µM* | 7%
O=C(COc1ccccc1Cl)N1CCN(CCc2ccccn2)CC1 | · | · | -31% | 12%[59 µM] | 3% | 61%
NC(=S)/N=C/c1c(O)[nH]c(=O)[nH]c1=O | 2% | -60* | -12% | 79µM* | -26% | 12%
COc1cc([C@@H]2c3cc4c(cc3[C@H](O)C3COC(=O)[C@@H]32)OCO4)cc(OC)c1OC (stereo partly specified) | · | · | · | -8%[59 µM] | · | ·
CCN(CC)/[N+]([O-])=N/O | · | · | · | -37%[2.33 µM] | · | ·

Assay outcomes: PubChem, National Center for Advancing Translational Sciences (NCATS)
